Many of the other results were omitted from the sample, so hits are more common in it than they were.
NPR2 activator: GC-B (human) receptor activation; P20594; HEK293-GC-B cells, CNP EC30, cGMP TR-FRET; 0% at EC30 CNP, 100% saturating CNP; activation, % at 10 µM; 370,000 compounds, 0.11% hits;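 active = activation at 10 µM reaching about 35% in either raw or pattern-adjusted values, limit read from the data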
NPR1 activator: GC-A (human) enzyme activation. HEK293 GC-A cells, cGMP TR-FRET, EC30 ANP; 0% at EC30 ANP, 100% saturating ANP. activation, % at 10 µM. 370,000 compounds, 0.14% hits. AID 1671463; in the data active = activation above about 40%
ALR H2O2 inh: human ALR oxidase inhibition via reduced H2O2; P55789; purified ALR, DTT oxidation, H2O2 HRP-luminol luminescence; inhibition, % (no concentration beside the values); 290,000 compounds, 3.8% hits;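 active = mean replicate inhibition above about 79%, with every replicate also reaching it, limit read from the data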
Target sequence (P55789 whole entry, looked up): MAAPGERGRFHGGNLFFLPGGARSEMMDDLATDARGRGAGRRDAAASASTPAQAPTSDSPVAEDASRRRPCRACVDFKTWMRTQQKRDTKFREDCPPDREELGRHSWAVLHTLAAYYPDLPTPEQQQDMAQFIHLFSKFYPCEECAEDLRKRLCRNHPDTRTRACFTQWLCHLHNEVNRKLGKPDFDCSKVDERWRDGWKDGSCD
HDAC3 inh: blocks human histone deacetylase 3; O15379; recombinant HDAC3, fluorogenic peptide/trypsin coupled, fluorescence; inhibition, % at 8.3 µM; 320,000 compounds, 0.15% hits; AID 2718; in the data active = inhibition above about 26%, passing the limit was not always enough
Hits are given with their value; – = inactive; ? = inconclusive; · = not tested or not shown.

SMILES | NPR2 activator | NPR1 activator | ALR H2O2 inh | HDAC3 inh
COc1ccc(CCN2CC(O)=C(c3nc(C)cs3)C2=N)cc1OC | – | – | – | –
Cn1cc(CCOCc2ccccn2)c2ccccc21 | – | – | · | ·
Cc1cnc(SCCc2ccncc2)nc1C | · | · | 98.6 | –
CCCNC(=O)c1cc(C2CCCCN2S(=O)(=O)Cc2cccc(C(F)(F)F)c2)on1 (stereo not given) | – | – | · | ·
Cc1occc1C(=O)NN=C1C2CC3CC(C2)CC1C3 | – | – | – | –
Cc1cccc(C)c1NC(=O)C(c1ccccc1F)n1c(=O)c(-c2ccccc2)nc2ccccc21 (stereo not given) | – | – | · | ·
O=C(Oc1ccc(-n2cnnn2)cc1)c1ccco1 | – | – | – | 36
COc1ccccc1NC(=O)Nc1ccccc1N1CCOCC1 | – | – | – | –
COc1ccc(C(=O)NCC(c2cccnc2)N2CCN(c3ccccc3)CC2)cc1OC (stereo not given) | – | – | 98 | –
CCCCC(=O)NC(=S)Nc1cccc(C(=O)O)c1 | – | – | – | –
Cc1ccc(C(=O)CCNc2ccc(Br)cc2)o1 | – | – | – | –
COC(=O)c1sc(-c2ccccc2)cc1NC(=O)C1CC1 | – | – | – | –
Cc1cc(C)nc(SCC(=O)c2ccc(O)c(O)c2)n1 | – | – | – | –
CCCC[C@H](C(=O)N(CC)c1ccccc1)[C@@H](O)c1ccc(Cl)cc1 | – | – | · | ·
Cc1c(C(=O)O)sc2nc(/C=C/c3cccc(O)c3)[nH]c(=O)c12 | – | – | · | –
O=C(Cc1cccc(NC(=O)C2CCCN(C(=O)C3CC3)C2)c1)Nc1cccc(C(=O)N2CCCC2)c1 (stereo not given) | – | – | – | –
CC1(C(=O)NS(=O)(=O)c2cccc(C#N)c2)CCN1C(=O)Cc1ccccc1 (stereo not given) | – | – | · | ·
COc1cc(/C=N/NC(=O)c2cccc3ccccc23)cc(OC)c1O | – | – | – | –
O=C(Nc1ccccn1)C(=O)Nc1ccccn1 | – | – | – | ·
COc1cccc(CC(=O)OCC(=O)NCCc2ccc(F)cc2)c1 | – | – | – | –
CCCCCCCCN1C(=O)[C@@H](CC(=O)N2CCN(C(=O)c3ccco3)CC2)C[C@@]2(C(=O)OC)C1=C[C@H](C(C)C)O[C@@H]2C1CC1 | – | – | · | ·
CCc1c(O)nc(SCc2nc3ccccc3c(=O)[nH]2)[nH]c1=O | – | – | 98.0 | –
O=C(NC(=S)N1CCN(c2ccccc2)CC1)c1ccco1 | – | – | 98 | –
CC1CCCN(C(=O)COc2ccc3c(c2)OCO3)C1 (stereo not given) | – | – | – | ·
C=CCn1c(NCCO)nc2sc3c(c2c1=O)CCC3 | – | – | 86 | –
SMILES | NPR2 activator | NPR1 activator | ALR H2O2 inh | HDAC3 inh
Cc1cccc(NC(=O)CSCC(=O)Nc2ccccc2C(=O)NC2CC2)c1 | – | – | – | –
Cc1cccc(OCC(=O)Nc2nccs2)c1C | – | – | – | –
CN(C)c1ccc(N=Nc2ccc(S(=O)(=O)O)cc2)c2ccccc12 | – | – | 99 | –
O=C1C2C3CCC(C3)C2C(=O)N1CNc1ccccc1 (stereo not given) | – | – | – | –
Cc1cccc(CSC2=NCCN2C(=O)c2ccco2)c1 | – | – | 96 | ?
O=C(/C=C/c1ccccc1)c1ccc2c(c1)OCO2 | – | – | 97.3 | –
CCOc1ccc(NC(=O)CSc2nc(=O)n(Cc3cccnc3)c3c2CCC3)cc1 | – | – | 98.9 | –
Cc1ccc(NC(=O)COc2ccc(/C(N)=N/O)cc2)cc1C | – | – | 99 | –
OCCC1CN(Cc2cccc(-n3cccn3)c2)CCN1Cc1ccccc1 (stereo not given) | – | – | – | –
Cc1ccc(NC2CCCN(C(=O)CSc3ccncc3)C2)cc1C (stereo not given) | – | – | 98 | –
Cc1ccc(NC2CCCN(C(=O)Cc3nonc3C)C2)cc1C (stereo not given) | – | – | 99 | –
Cn1c(N)c(C(=O)COC(=O)c2cc(S(=O)(=O)N3CCOCC3)ccc2F)c(=O)n(C)c1=O | 37 | – | – | –
COCCNC(=O)CS(=O)Cc1nc(-c2ccc(OC)cc2)oc1C (stereo not given) | – | – | 99 | –
Cc1ccc(-c2nc(NCCCO)c3ccccc3n2)cc1 | – | – | 98 | –
CC(C)C(=O)Nc1cccc(COc2ccc(CN(CCc3ccccc3)C(=O)OC(C)(C)C)cc2)c1 | – | – | · | ·
Cc1sc2nc(CSCC(=O)NC3(C#N)CCCCC3)[nH]c(=O)c2c1C | – | – | 95 | –
CCOC(=O)C1CCN(c2ncnc3c2cnn3C)CC1 | · | · | – | –
CCOC(=O)N/N=C/c1ccc(F)cc1 | – | – | – | –
COc1ccc(N2CCN(C(=O)CSc3nnnn3C3CC3)CC2)cc1 | – | – | 86.6 | –
N#Cc1cccc(-c2nnc(SCc3ccccc3C#N)o2)c1 | 38 | – | · | –
CCN(CC)C(=O)CSc1nc(O)cc(=O)n1-c1ccccc1OC | – | – | 99 | –
CCOc1cc(/C=N\NC(=O)CC(=O)NCCc2ccccc2)ccc1O | – | – | 99 | –
Cc1csc(NC(=O)CCCSc2nc3ccccc3s2)n1 | – | – | – | –
Cc1onc(-c2ccc(Cl)cc2)c1-c1ccn(S(=O)(=O)c2cccc(Cl)c2)n1 | – | – | · | ·
COCc1nnc(NC(=O)c2ccc(S(=O)(=O)N3CCCc4ccccc43)cc2)o1 | – | – | 85.6 | –
SMILES | NPR2 activator | NPR1 activator | ALR H2O2 inh | HDAC3 inh
COc1ccccc1-c1cn[nH]c1-c1ccc(OCC(=O)NN)cc1O | – | – | 95 | –
O=C(Nc1ccc(N2CCOCC2)cc1N1CCOCC1)c1cccs1 | – | – | 78 | –
CCSc1nnc(NC(=O)[C@H](C)NC(=O)c2ccccc2Cl)s1 | – | – | – | –
C=CCN1C(=O)CSC1=Nc1ccc(O)cc1 | – | – | 99.2 | –
O=C(CN1CCN(c2ccc([N+](=O)[O-])cc2)CC1)c1ccccc1 | – | – | · | –
O=C(CSc1nnc(-c2ccccn2)n1-c1ccccc1)Nc1ccc2c(c1)OCCO2 | – | – | · | ·
N#CC1=C(N)SC2(CCCCC2)SC1c1ccccc1 (stereo not given) | · | · | 94 | –
Cc1ccc(NC2CCCN(C(=O)CCc3ccncc3)C2)cc1C (stereo not given) | – | – | 98 | –
COC(CN(C(=O)CCl)C(C(=O)NC1CCCCC1)c1ccc(C)cc1)OC (stereo not given) | – | – | 97 | –
COc1ccccc1N1CCN(Cc2cc(=O)n3ccsc3n2)CC1 | – | – | 90 | –
Cc1ccc(C2CC2c2n[nH]c(=S)n2-c2ccc(C)cc2)cc1 (stereo not given) | – | – | – | –
Cc1ccc2nc(N3C(=O)CNC3=S)sc2c1 | – | – | 93 | –
O=C(CSC1=NS(=O)(=O)c2cc(Cl)ccc2N1)Nc1cccc(F)c1 | – | – | 98 | –
